Bioassay records (PubChem BioAssay)
3T3 cytotox: cytotoxic compounds in NIH 3T3 cells; NIH 3T3 viability, CellTiter-Glo ATP luminescence, 48-72 h; Potency, µM (highest dose often 96.7 µM), without a hit: at the highest dose activity change, negative = cytotoxicity, most hits filed as inhibitors; AID 1345082; 94,000 compounds, 4.3% hits; note: nearly all actives have a fitted effect of over 55% in size
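First NIH 3T3 cells are plated at 400 cells/well; next compound is pinned in; then plates incubate 48 or 72 hr at 37 °C; finally CellTiter-Glo is added and luminescence read after 10 min.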
FLuc inh: blocks purified firefly luciferase enzyme activity; P08659; Potency, µM (highest dose often 115 µM), usual class: inhibitors; purified P. pyralis luciferase, luminescence, biochemical; AID 1347043; 76,000 compounds, 2.5% hits; note: nearly all actives have a fitted effect of over 65% in size
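Purified 10nM P. pyralis luciferase with 10uM D-luciferin and 10uM ATP in 50mM Tris acetate pH 7.5, 10mM Mg acetate, 0.01% Tween-20, 0.05% BSA. qHTS titration; luminescence read by CCD imager.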
hNpr1 antagonist: human Npr1 receptor antagonism; HEK293 hNpr1 GloSensor cGMP, ANP-stimulated luminescence; Potency, µM (top dose mostly 46.3 µM), inactives show top-dose activity change, negative = inhibition, most hits filed as inhibitors; 76,000 compounds, 1.6% hits; AID 1347048; calls by dose curve; note: nearly all actives have a fitted effect of over 60% in size
Target sequence (P16066 whole entry, looked up): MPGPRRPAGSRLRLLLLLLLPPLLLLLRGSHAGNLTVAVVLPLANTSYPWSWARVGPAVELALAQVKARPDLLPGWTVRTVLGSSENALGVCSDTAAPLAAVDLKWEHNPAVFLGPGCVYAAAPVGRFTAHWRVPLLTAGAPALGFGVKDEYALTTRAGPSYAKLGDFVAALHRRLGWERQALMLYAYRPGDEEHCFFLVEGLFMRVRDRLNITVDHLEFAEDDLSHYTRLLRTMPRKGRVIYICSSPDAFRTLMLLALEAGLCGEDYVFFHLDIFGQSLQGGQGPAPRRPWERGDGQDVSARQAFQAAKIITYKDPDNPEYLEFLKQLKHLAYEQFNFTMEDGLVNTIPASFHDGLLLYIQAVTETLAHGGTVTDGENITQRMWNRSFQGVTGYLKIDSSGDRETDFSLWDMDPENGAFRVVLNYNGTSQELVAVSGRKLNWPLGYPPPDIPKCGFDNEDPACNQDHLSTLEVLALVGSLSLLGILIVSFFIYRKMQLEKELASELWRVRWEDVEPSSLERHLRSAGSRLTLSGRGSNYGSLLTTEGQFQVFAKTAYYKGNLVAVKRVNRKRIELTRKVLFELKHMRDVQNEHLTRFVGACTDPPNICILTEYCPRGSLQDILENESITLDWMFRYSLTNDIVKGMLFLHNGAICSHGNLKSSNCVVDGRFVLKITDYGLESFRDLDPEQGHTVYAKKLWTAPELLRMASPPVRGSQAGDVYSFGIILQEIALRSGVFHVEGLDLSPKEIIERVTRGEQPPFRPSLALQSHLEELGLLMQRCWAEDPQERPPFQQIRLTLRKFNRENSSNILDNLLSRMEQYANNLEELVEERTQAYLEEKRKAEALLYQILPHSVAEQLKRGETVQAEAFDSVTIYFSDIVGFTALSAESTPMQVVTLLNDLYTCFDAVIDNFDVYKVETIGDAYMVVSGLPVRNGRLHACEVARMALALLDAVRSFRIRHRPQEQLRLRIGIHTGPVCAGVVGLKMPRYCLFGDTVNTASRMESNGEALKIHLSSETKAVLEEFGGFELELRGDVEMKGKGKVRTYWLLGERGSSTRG
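Compound pre-incubated 30 min at room temperature on GloSensor-loaded HEK293 cells stably carrying hNpr1 and the pGS-40F cGMP biosensor. Stimulation uses hNppA at 0.1 nM final; luminescence is taken at baseline and 20 min post-agonist.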
HEK cytotox: HEK 293 cell cytotoxicity; Potency, µM (doses to about 115 µM), for inactives: at the highest dose activity change, negative = cytotoxicity, most hits filed as inhibitors; AID 1345083; 94,000 compounds, 6.6% hits; HEK 293 viability, ATP luminescence (CellTiter-Glo), 48-72 h; note: nearly all actives have a fitted effect of over 60% in size
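HEK 293 seeded at 250 cells/well receive compound via pintool. After 48 or 72 hr at 37 degree Celsius, 5% CO2 and 95% humidity, CellTiter-Glo is dispensed and luminescence read following 10 min at room temperature.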
* marks the source's active call; other numbers are inactive results; [ ] = dose if it differs, or a comment. The list is not random: actives were taken first. Their share in the collection is about 11%. Unless noted, calls come from the whole dose curve; as a rule, active = well fitted curve in the direction sought with a large enough effect; inconclusive = small, poorly fitted or top-dose-only effect, or another doubt; inactive = no such curve, though single readings can be large; an effect the other way counts as inactive or inconclusive. % is set by controls: 0 for no effect and ±100 for the full control effect; potency is the fitted concentration of half-maximal effect.

For Cc1ccc(C(=O)N2CCCN(c3cc(-c4ccc(C)c(C)c4)[nH]n3)CC2)cc1C the results were 3T3 cytotox inconclusive, FLuc inh inactive, hNpr1 antagonist -11% and HEK cytotox 35µM*.
Screening Fc1cccc(CN2CCNc3cnc(OCc4cccnc4)cc3C2)c1 returned 3T3 cytotox inconclusive, FLuc inh inactive, hNpr1 antagonist -16%[70.6 µM] and HEK cytotox inconclusive.
Screening CC1=C[C@@H](CN2CCC[C@H]2CO)[C@H](C(C)C)C[C@H]1Cc1nnc(-c2ccc(N(C)C)cc2)o1 returned 3T3 cytotox 40µM*, FLuc inh inactive, hNpr1 antagonist 1% and HEK cytotox 45µM*.
For O=C1OCC2(CCN(Cc3ccc4c(c3)CCO4)C2)N1Cc1ccccc1 (stereo not given) the results were 3T3 cytotox inconclusive, FLuc inh inactive, hNpr1 antagonist -10%[70.6 µM] and HEK cytotox inconclusive.
Cc1ccc(-c2noc([C@@H]3C[C@@H](O)CN3CC3CC3)n2)cc1F was read as 3T3 cytotox inconclusive, FLuc inh 50µM*, hNpr1 antagonist -5%[70.6 µM] and HEK cytotox inconclusive.
c1cncc(CN2CCC(Oc3nccnc3N3CCc4ccccc43)C2)c1 (stereo not given) was read as 3T3 cytotox -14%, FLuc inh inactive, hNpr1 antagonist -14% and HEK cytotox inconclusive.
COc1ccc(CNC(=O)c2c(C)noc2-c2cc(OC)cc(OC)c2)cc1 was read as 3T3 cytotox -7%, FLuc inh inactive, hNpr1 antagonist -2% and HEK cytotox inconclusive.
For O=C(Cc1cccc(Cl)c1)NC1CCC(Cc2cccc(-c3cccs3)c2)CC1 (stereo not given) the results were 3T3 cytotox -29% and HEK cytotox inconclusive.
For CCC(C)(C)c1ccc2c(C(=O)N3C[C@H](N)C[C@H]3C(=O)NC)csc2c1 the results were 3T3 cytotox inconclusive, FLuc inh inactive, hNpr1 antagonist 2% and HEK cytotox inconclusive.
`COc1ccc(Nc2ccnc(N3CCCC(C(=O)N4CCCC(C)C4)C3)n2)cc1` (stereo not given) gave 3T3 cytotox 45µM* and HEK cytotox inconclusive.
Screening CC(=O)N1Cc2ccccc2NC(=O)C12CCNC2 (stereo not given) returned 3T3 cytotox inactive and HEK cytotox inactive.
COc1ccc(/C=C/c2ccc3c(c2)C(=O)N2CC[C@H](NC(=O)c4cnccn4)[C@H]2C(=O)N3)cc1 was read as 3T3 cytotox -4%, FLuc inh 7.9µM*, hNpr1 antagonist -1% and HEK cytotox -6%.
For CNC(=O)c1cc(-c2ccccc2C(F)(F)F)nc2c1cnn2C the results were 3T3 cytotox inconclusive and HEK cytotox -20%[172 µM].
For CN1CCC(N2CCC[C@@H](O)[C@H](NC(=O)c3ccc(OCc4ccccc4)cc3)C2)CC1 the results were 3T3 cytotox inconclusive, FLuc inh inactive, hNpr1 antagonist 7% and HEK cytotox 79µM*.
Screening O=C(Nc1ccc2c(N3CCCC3)ncnc2c1)c1ccc(Br)cc1 returned 3T3 cytotox inconclusive, FLuc inh inconclusive, hNpr1 antagonist -26% and HEK cytotox inconclusive.
CC(C)c1nc2c(c(-c3ccc(O)cc3)n1)CN(Cc1ccc(F)cc1)CC2 was read as 3T3 cytotox inconclusive, FLuc inh inactive, hNpr1 antagonist 2% and HEK cytotox 89µM*.
O=C(Cc1c[nH]c2ncc(-c3cccc(CO)c3)cc12)NCc1cccnc1 was read as 3T3 cytotox inconclusive, FLuc inh inactive, hNpr1 antagonist -9%[70.6 µM] and HEK cytotox -22%[172 µM].
Screening CC(C)CNc1ccc2c(n1)C(C)(C(=O)Nc1ccncc1)CN(Cc1ccccc1)C2 (stereo not given) returned 3T3 cytotox 22µM*, FLuc inh inactive, hNpr1 antagonist -16%[70.6 µM] and HEK cytotox 32µM*.
`CC(=O)N1CCN(c2nc3c(s2)CC(C(=O)Nc2cc(Cl)ccc2F)CC3)CC1` (stereo not given) gave 3T3 cytotox inconclusive, FLuc inh inactive, hNpr1 antagonist -22% and HEK cytotox 40µM*.
O=C(CCCc1c[nH]c2ccccc12)NCC(=O)N1CCCCCCNC(=O)CC1c1ccccc1 (stereo not given) was read as 3T3 cytotox inconclusive, FLuc inh inactive, hNpr1 antagonist 0% and HEK cytotox inconclusive.
For O=C(c1nc(-c2cccc(C(F)(F)F)c2)c2ccccn12)N1CCCC1 the results were 3T3 cytotox inconclusive, FLuc inh inactive, hNpr1 antagonist -9% and HEK cytotox 40µM*.
`O=C(c1ccc(OC2CCN(Cc3c[nH]c4ccccc34)CC2)cc1)N1CCCCC1` gave 3T3 cytotox inconclusive, FLuc inh inactive, hNpr1 antagonist 7% and HEK cytotox 22µM*.
CN(C)c1ncc2c(n1)C(C)(C(=O)Nc1ccccc1)CCC2 (stereo not given) was read as 3T3 cytotox inconclusive, FLuc inh inactive, hNpr1 antagonist -1%[70.6 µM] and HEK cytotox inconclusive.
Cc1cc(C)cc(-c2ccc(CN3CCCC(NC(=O)Cc4cccc(Cl)c4)C3)cc2)c1 (stereo not given) was read as 3T3 cytotox inconclusive and HEK cytotox 25µM*.
COc1ccc2nc(C[C@@H]3C[C@@H](C(C)C)[C@H](CNC(=O)COCC(=O)O)C=C3C)[nH]c2c1 was read as 3T3 cytotox -13%[174 µM], FLuc inh inactive, hNpr1 antagonist -5%[70.6 µM] and HEK cytotox inactive.
Screening Cc1nn2c(c1-c1ccccc1C(C)C)N(C(=O)c1ccnn1C)CCC2 returned 3T3 cytotox inconclusive, FLuc inh inactive, hNpr1 antagonist -7%[70.6 µM] and HEK cytotox inconclusive.
For Cc1cc(CNc2ccc(-c3nc(CCCc4ccccc4)no3)cn2)no1 the results were 3T3 cytotox -30%, FLuc inh inconclusive, hNpr1 antagonist inconclusive and HEK cytotox inconclusive.
Screening COC(=O)c1ccc(COCC2=CC(C)(C)Oc3ccc(OC)cc32)cc1 returned 3T3 cytotox inconclusive and HEK cytotox 35µM*.
`Cn1ncc2c(C(=O)NCc3ccc(C(F)(F)F)cc3)cc(-c3ccccc3F)nc21` gave 3T3 cytotox inconclusive and HEK cytotox 32µM*.
